# In the library only some 2.1% were active in any assay of this set; here they are far more common.
# Efa HMGR inh – blocks class II HMG-CoA reductase of Enterococcus faecalis; purified E. faecalis HMGR, NADPH absorbance 340 nm kinetic; hit rate 0.41% among 190,000; AID 1066; inhibition, % at 10 µM;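 active = inhibition above a set limit, the median over all tested compounds plus 3 SD, cut at about 9.5% in these data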;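 also: enzyme runs in reverse so mevalonate oxidation gives rising NADPH absorbance; 0% = complete reaction with DMSO and 100% = background rate lacking mevalonate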
# ROMK mod – modulators of human ROMK potassium channel. AID 1918. Tet-inducible ROMK, thallium flux fluorescence; actives lie on both sides. hit rate 2% among 130,000. P48048. B-score at 10 µM;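 active = signal ratio slope over the read window, or its plate-corrected B-score, at least 3 SD from the plate mean, either direction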;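 also: B-score of the F/F0 ratio slope over 7 to 12 s after thallium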
# Target sequence (P48048 whole entry, looked up): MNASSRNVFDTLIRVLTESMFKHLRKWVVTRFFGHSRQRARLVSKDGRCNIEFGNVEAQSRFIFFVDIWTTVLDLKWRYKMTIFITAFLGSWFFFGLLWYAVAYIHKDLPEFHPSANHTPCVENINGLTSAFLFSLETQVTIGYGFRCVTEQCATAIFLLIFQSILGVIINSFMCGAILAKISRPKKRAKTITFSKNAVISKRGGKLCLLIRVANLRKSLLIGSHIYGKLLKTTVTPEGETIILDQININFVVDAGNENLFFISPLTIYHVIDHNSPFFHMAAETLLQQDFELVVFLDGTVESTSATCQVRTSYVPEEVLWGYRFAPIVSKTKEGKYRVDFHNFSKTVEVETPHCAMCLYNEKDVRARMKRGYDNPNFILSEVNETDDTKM
# Arbovirus anti – blocks arbovirus infection | inhibition, % at 10 µM | hit rate 0.37% among 200,000 | AID 1251 | arbovirus infection cell-based antiviral screen; in the data active = inhibition above about 30%
# Calpain2 inh – calpain II (pig) inhibition; inhibition, % at 16 µM; hit rate 0.37% among 220,000; AID 1236; purified calpain II, fluorogenic peptide substrate, 30 min;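 active = inhibition above about 50%, limit read from the data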
# HSV replic up – increases HSV replication in cells | HSV replication augmentation in cells, fold increase | maximum fold increase | hit rate 0.005% among 220,000; in the data active = maximum fold increase above about 1.5; tested in PC3 cells
# ROMK hit retest – human ROMK channel modulation, retest confirmation; normalized thallium flux (F/F0 slope) at 10 µM; shares compounds with ROMK mod; AID 1917; ROMK thallium flux, fluorescence ratio; stronger effect = lower value; hit rate 54% among 3,000;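 active = Flux at 10 µM at least 3 SD below or above vehicle control mean in one or both replicates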
# The depositor's hits bear a star; i = inactive; ? = inconclusive; . = not tested or not shown.
SMILES,Efa HMGR inh,ROMK mod,Arbovirus anti,Calpain2 inh,HSV replic up,ROMK hit retest
CC(C)(C)CC(=O)Nc1nnc(C(F)(F)F)s1,-4,-0.023,11,-9,i,.
CCC(C)(C)C1CCc2c(sc(NC(=O)c3ccoc3C)c2C(N)=O)C1 (configuration not stated),-5,.,9,-87,.,.
Cc1cc(C)c2nc(SCC(=O)NCCC3=CCCCC3)cc(C)c2c1,-3,-0.27,-14,12,i,.
Cc1nn(-c2ccccc2)c(Cl)c1/C=C(\C#N)C(=O)NC(C)C,0,.,-2,-5,i,0.038*
Cc1cc2nc(CSc3ccccc3)cc(=O)n2[nH]1,-4,0.041,2,11,i,.
Nc1nn(-c2ccccc2)c(N)c1N=Nc1cccc(F)c1,.,3.4*,.,20,i,0.086
COc1ccc(-c2csc(NC(=O)c3cccs3)c2C(=O)O)cc1OC,-4,.,24,-29,i,.
O=C(CSc1n[nH]c(=O)[nH]c1=O)N/N=C/c1ccccc1,-7,0.96,-2,21,i,.
Cc1cccc(COCC(Cc2ccccc2)N2CCN(C(=O)c3ccc(Cl)c(Cl)c3)CCC2=O)c1 (configuration not stated),-5,-2.6*,-34,7,i,0.06*
COc1cc(NC(=O)COc2ccc(-n3cnnn3)cc2)c(OC)cc1Cl,-3,.,-2,-16,i,0.087
CCSc1nnc(NC(=O)C(CC)(C(F)(F)F)C(F)(F)F)s1,0,-0.91,3,4,i,0.071
COC(=O)c1cccc(NC(=O)c2cccnc2C(=O)O)c1C,0,0.16,1,-6,i,.
Cc1cc(C)cc(Nc2nc3c(S(=O)(=O)c4ccccc4)nnn3c3ccccc23)c1,-4,0.52,11,-106,i,.
Cc1ccc(C2C(C(=O)c3cccs3)=C(O)C(=O)N2c2nnc(C)s2)cc1 (configuration not stated),-1,-2.3,2,-31,?,0.052*
Cc1nc2c(sc3nc4c(cc32)COC(C)(C)C4)c(=O)n1CC(=O)NCc1ccco1,-3,4.1*,-13,-32,i,0.09
Cc1ccc(C)n1-c1ccc(-c2ccnc(N)n2)cc1,-3,0.75,-5,-110,i,.
COc1ccc(CCCC(=O)NCc2ccccc2)cc1C,-3,4*,-12,-6,i,0.088
CCOC(=O)c1c(/N=C/c2ccc(C)cc2O)sc2c1CCC2,2,-2.4*,-3,-6,?,0.039*
CN(C)C(=O)Nc1ccccc1,.,0.9,.,-18,i,.
Cc1nc2ccccc2n1/N=C/c1cccnc1,-10,1.2,-6,-10,i,.
COc1ccc(C(=O)CSc2[nH]c(=O)cc(C(F)(F)F)c2C#N)cc1,.,.,.,6,i,0.068*
CCOC(=O)C(=CNc1ccc(C)cc1C)C(=O)OCC,-7,.,8,30,i,.
COc1cc(C2C=C(c3cccs3)Nc3ncnn32)cc(OC)c1OC (configuration not stated),5,.,6,-174,.,.
COC(=O)CSC1=C(C#N)C(c2ccc(C)o2)CC(=O)N1 (configuration not stated),1,2.7*,-19,25,i,0.077
O=C(Nc1cccc(Cl)c1)N1CCN(C/C=C/c2ccccc2)CC1,-2,-3.6*,-2,39,i,?
SMILES,Efa HMGR inh,ROMK mod,Arbovirus anti,Calpain2 inh,HSV replic up,ROMK hit retest
CCN1CCc2nc3ccccc3c(C(=O)Nc3ccc(F)cc3)c2C1,.,-3.3*,.,-7,i,0.074
COc1ccc(/C=N/NC(=O)c2cccnc2)cc1COc1ccc([N+](=O)[O-])cc1,.,4.7*,.,-13,i,0.091
CCn1c(=O)c(=O)[nH]c2cc(C(=O)NC3CCCc4ccccc43)ccc21 (configuration not stated),-1,3.2*,-13,-27,i,0.083
O=C(NC(Nc1nc2ccc([N+](=O)[O-])cc2s1)(C(F)(F)F)C(F)(F)F)c1cccnc1,4,-1.6,-38,38,i,.
O=C(Nc1nc2n(n1)C(c1ccccc1)C=C(c1ccccc1)N2)c1ccco1 (configuration not stated),-3,.,-1,-92,i,0.066*
COc1ccccc1N1C(=O)C2C(C(=O)c3ccccc3)=NN(c3ccccc3)C2C1=O (configuration not stated),.,.,.,-75,?,0.063*
CCN1C(=O)N[C@@H](CCc2ccccc2)[C@@H](C(=O)OC)[C@H]1C,.,.,.,10,i,.
Cn1nc(C(=O)OCC(=O)Nc2cccc(S(=O)(=O)N3CCCC3)c2)c2ccccc2c1=O,.,.,.,7,i,.
CSc1cccc(NC(=S)N(CCC(C)C)C(C)c2ccncc2)c1 (configuration not stated),.,.,.,2,i,.
CN(C)c1ccc(/C=C(\C#N)C(=O)c2ccccc2)cc1,.,.,.,4,i,0.066*
COc1cccc(Cn2c(=S)[nH]c3ccc(N4CCOCC4)cc3c2=O)c1,-7,-0.99,3,-253,i,.
COc1ccc(C2CC(c3c(-c4ccccc4)c4cc(Cl)ccc4[nH]c3=O)=NN2S(C)(=O)=O)cc1 (configuration not stated),-2,-0.37,2,-58,i,.
c1ccc2sc(Sc3ncnc4sccc34)nc2c1,-5,.,-35,-4,i,0.078
Cc1cccc(OCC(O)Cn2c(=N)n(CCN3CCCCC3)c3ccccc32)c1 (configuration not stated),-2,-7.6*,-38,28,i,0.049*
Cn1c(-c2ccc3c(c2)OCO3)cnc1NCc1cccc(Cl)c1,-8,-4.8*,-13,26,i,0.065*
O=C(NCc1ccc2c(c1)OCO2)C1CCN(c2nccc(C(F)(F)F)n2)CC1,.,.,.,-20,i,.
Fc1cccc(Cl)c1Cn1nnc2c(NCc3ccncc3)ncnc21,-5,0.26,-18,-3,i,.
O=C1CCc2ccccc2N1,.,.,.,-1,i,.
Cc1cc2sc3nc(=O)n(-c4ccccc4)c(=O)n3c2cc1C,.,.,.,-19,i,.
Cc1nc(CN(C)Cc2nc(Cc3ccccc3Cl)no2)cs1,-2,-0.18,2,-32,i,.
C(#Cc1ccccc1)C[N+]1(CC#Cc2cccc3ccccc23)CCCC1,-4,-4.5*,-4,8,i,0.049*
COc1ccc(CNC(=O)C(CCSC)NS(=O)(=O)c2ccccc2F)cc1 (configuration not stated),4,0.65,-1,-18,i,.
O=Cc1cccc(OC(=O)c2ccc(Cl)cc2Cl)c1,-4,3*,-1,-19,i,0.088
Cc1ccc(N(CC(=O)NCCSc2ccccn2)S(=O)(=O)c2ccc(F)cc2)cc1,-2,-0.99,-10,-12,i,.
CCc1ccc2c(c1)C(c1ccc(N3CCOCC3)cc1)=NNC(c1ccncc1)=N2,-5,0.39,10,-69,i,.

# Screens: PubChem BioAssay, several laboratories
